Test results taken from PubChem BioAssay (NCI).
This is part of a sample that, as a whole, favours compounds with a hit. Of some 83,000 tested, about 20% had one in any assay.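 Compound tested at a single concentration for 48 hours in 96-well plates; a percent growth value below 10 was scored as active.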 Unmarked numbers belong to inactive results. Active and inactive are the calls of the source.

Assays:
Assay in all cases: NCI-60 one-dose screen, 48 h (100 = growth as untreated, 0 = no growth, -100 = all killed)
SK-MEL-2 melanoma = details: 10 µM unless noted
EKVX NSCLC = details: 10 µM unless noted
SN12C renal = details: 10 µM unless noted
UO-31 renal = details: 10 µM unless noted
TK-10 renal = details: 10 µM unless noted
ACHN renal = details: 10 µM unless noted
CAKI-1 renal = details: 10 µM unless noted
A498 renal = details: 10 µM
HL-60(TB) leukemia = details: 10 µM unless noted
CCRF-CEM leukemia = details: 10 µM unless noted
MOLT-4 leukemia = details: 10 µM unless noted
SR leukemia = details: 10 µM unless noted
OVCAR-8 ovarian = details: 10 µM unless noted
OVCAR-5 ovarian = details: 10 µM unless noted
OVCAR-4 ovarian = details: 10 µM unless noted
SK-OV-3 ovarian = details: 10 µM unless noted
IGROV1 ovarian = details: 10 µM unless noted
OVCAR-3 ovarian = details: 10 µM unless noted
HS 578T breast = details: 10 µM unless noted
RPMI-8226 leukemia = details: 10 µM unless noted

SMILES	growth (SK-MEL-2 melanoma)	growth (EKVX NSCLC) [%]	growth (SN12C renal) [%]	growth (UO-31 renal)	growth (TK-10 renal) [%]	growth (ACHN renal) [%]	growth (CAKI-1 renal)	growth (A498 renal)	growth (HL-60(TB) leukemia)	growth (CCRF-CEM leukemia) [%]	growth (MOLT-4 leukemia) [%]	growth (SR leukemia) [%]	growth (OVCAR-8 ovarian) [%]	growth (OVCAR-5 ovarian) [%]	growth (OVCAR-4 ovarian) [%]	growth (SK-OV-3 ovarian) [%]	growth (IGROV1 ovarian) [%]	growth (OVCAR-3 ovarian) [%]	growth (HS 578T breast)	growth (RPMI-8226 leukemia) [%]
O=[N+]([O-])c1ccc([Se]C2CCCCC2Cl)c([N+](=O)[O-])c1 (centres undefined)	66.5%	46	59.5	-88.3% (active)	102	88.2	76.7%	29.4%	78.8%	80.9	73.2	78.7	59.7	101	78.8	106	70.8	88.2	22.2%	
COC1=CC(=O)O[C@@H](/C=C/c2ccc3c(c2)OCO3)C1	-20.1% (active)	114	100	87.5%	102	110	107%	59.2%	114%	61.2	91		99.3	95.7	112	110	99.2	153	95.1%	49.9
COC(=O)[C@]12CCC(C)(C)C[C@H]1[C@H]1C(=O)C[C@@H]3[C@@]4(C)C[C@@]5(CC(C)(C)[C@@H]4CC[C@@]3(C)[C@]1(C)CC2)OO[C@@](C)(C(F)(F)F)O5	92.3%	93.6	92.4	87.8%	95.7	93.6	68.7%	78.2%	101%	94.8	93.6		97.6	94.1	81.1	103	97.8	106	99.7%	90.3
Cc1ccc2c(C(C[N+](=O)[O-])c3cccs3)c(-c3ccccc3)[nH]c2c1 (centres undefined)	20.7%	35.9	32	34.8%	64.7	33.8	2.76% (active)	-19.6% (active)	0.431% (active)	15	16.2		33	58.8		22.7	31.4	10.2	-11.7% (active)	11.8
CCCCN(CCCC)P(=O)(Oc1ccccc1)Oc1ccccc1	43.4%	59	59.9	42.2%	78.5	80.8	32.4%	93.8%	32.5%	61.9	39.4		84.1	94.1	51.5	66.7	57.3	87.2	85.3%	54.4
CCn1c2ccccc2c2cc(C(=O)c3cccc4c3CCCN4)ccc21	99.5%	99.3	93.7	94.1%	107	102	99.3%	112%	110%	120	104	95.3		99	101	106	110	103	92.1%	
c1ccc(CSC(c2ccccc2)c2ccccc2)cc1	114%	117	101	92.2%	123	103	96.7%	123%	68.5%	117	115	141	109	104	120	123	107	119	112%	
O=NNc1ccccn1	23.3%	109	87.4	83.6%	91	11.2	43.6%	96.5%	73.8%	126	67.9	66.7		68	90.8		86.1	112	89.7%	102
